# Reference: the supplement of paper PMC12636033
# ± gives the standard deviation of the averaged measurements. The full ranking holds about 33,000 sequences; the median of “E-score (rank enrichment, -0.5 to 0.5)” is about -0.0068, and the highest 2% start at about 0.24. Many of the other results were omitted from the sample, so the highest values are more common in it than they were.
# System: muMax20 (Max(13-93) K31hArg/K57hArg, M65Nle)
# Assay: PBM 8-mer E-score (E-score (rank enrichment, -0.5 to 0.5)); higher = stronger preferential binding
# Protocol: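 Protein binding microarray (universal PBM chip covering all 10-mers in fixed probe flanks) with chemically synthesized human Max(13-93) bHLH-LZ analogs (not full-length Max) bearing noncanonical residues (hArg, Tha, Aib, Nle at 65) and aromatic Cys staples. Read-out per 8-mer (and its reverse complement): E-score (rank-based enrichment, -0.5 to 0.5) and Z-score of median probe intensity.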
row,Sequence,PBM 8-mer E-score
1,ACATGAGA,0.253 ± 0.039
2,ACAGGCAT,-0.0411 ± 0.063
3,AAGACACA,0.1216 ± 0.00079
4,CCAGGAAC,-0.286 ± 0.11
5,GCCGCCCC,-0.0538 ± 0.0099
6,CGGACAGC,-0.13 ± 0.064
7,CATAATAG,0.229 ± 0.017
8,CAATACAC,0.194 ± 0.043
9,ATCACGTC,0.182 ± 0.045
10,GTGGACGA,-0.0727 ± 0.036
11,ACATTGTG,0.144 ± 0.17
12,AAATTGAC,-0.0252 ± 0.075
13,ATAAATTA,0.262 ± 0.08
14,AACTTCTC,-0.0128 ± 0.016
15,ACATATGC,0.105 ± 0.011
16,ACAATAAC,0.191 ± 0.0039
17,GAGATTGC,-0.148 ± 0.0026
18,ATGTTATA,0.193 ± 0.12
19,ATACTTCA,0.0693 ± 0.032
20,ATTATTAA,0.212 ± 0.035
21,AGACCAGA,-0.0423 ± 0.084
22,ATGCGGGG,-0.0713 ± 0.071
23,TGCACCCA,0.0653 ± 0.034
24,GTGATGTA,0.2775 ± 0.00062
25,AAACATGA,0.169 ± 0.031

row,Sequence,PBM 8-mer E-score
1,GATGTTGA,-0.00209 ± 0.012
2,AGTGTGAT,0.125 ± 0.043
3,TGTGTGAA,0.183 ± 0.038
4,CCAGCTGC,-0.272 ± 0.12
5,GCACATAA,0.151 ± 0.038
6,ACGTGACA,0.312 ± 0.043
7,AACTGGGT,-0.078 ± 0.061
8,ACTATAGT,0.243 ± 0.03
9,AATATTTA,0.287 ± 0.011
10,ATTAACAG,0.0428 ± 0.24
11,CCATGTGC,0.265 ± 0.12
12,AACGTGCA,0.225 ± 0.0061
13,AGATACAG,0.218 ± 0.024
14,GAATATAC,0.157 ± 0.014
15,AAAGCTGG,0.0179 ± 0.046
16,CGTAGTAA,0.104 ± 0.053
17,AGTACACA,0.22 ± 0.037
18,ATGGGATC,0.0291 ± 0.075
19,CGCACGCG,0.171 ± 0.035
20,GAATGTAA,0.0967 ± 0.041
21,AAGGTTAT,-0.0312 ± 0.054
22,GAATATTC,0.195 ± 0.08
23,CCCGAGCA,0.00085 ± 0.0024
24,AAAAGCAG,-0.0145 ± 0.05
25,AATAATCA,0.08847 ± 8.5e-05

row,Sequence,PBM 8-mer E-score
1,CTGAGCTA,-0.17 ± 0.098
2,GACAAAAA,0.144 ± 0.007
3,TAACGGTA,0.204 ± 0.011
4,CACGCGGA,0.289 ± 0.066
5,TCGAACGA,0.0488 ± 0.053
6,ACTACTTA,0.114 ± 0.13
7,ACTCGCTA,-0.111 ± 0.17
8,GCCGACAA,-0.268 ± 0.068
9,CATGTGGA,0.213 ± 0.054
10,AGTTGCAG,0.0866 ± 0.039
11,ACCACAGG,-0.113 ± 0.031
12,ACATAATA,0.294 ± 0.053
13,AGGCGGAG,-0.00941 ± 0.016
14,GATGCTGA,-0.131 ± 0.16
15,ACCATACA,0.144 ± 0.051
16,AAGTCACT,0.24 ± 0.12
17,AGATCTTC,-0.15 ± 0.053
18,CATTTATA,0.175 ± 0.032
19,ACAATAAT,0.286 ± 0.0027
20,GATTAAAC,0.134 ± 0.071
21,CAGACGCG,-0.145 ± 0.18
22,CTGCTGCC,-0.156 ± 0.007
23,GCCTCGGA,-0.187 ± 0.058
24,GAGTAACA,0.164 ± 0.033
25,CGGCGGAA,-0.0106 ± 0.03

row,Sequence,PBM 8-mer E-score
1,AGGAACTA,-0.0068 ± 0.0036
2,CGTTGGGA,-0.0152 ± 0.0038
3,CGCGTGAC,0.268 ± 0.12
4,GTGTTCTA,0.169 ± 0.024
5,AGCCTATA,0.25 ± 0.083
6,GCCTCAGA,-0.218 ± 0.018
7,CACTCGCG,-0.0815 ± 0.047
8,CTTTAATA,0.16 ± 0.04
9,CAACGTGG,0.11 ± 0.046
10,AGCGGTGA,-0.233 ± 0.0025
11,CACATATG,0.131 ± 0.036
12,GCACAACC,-0.23 ± 0.0046
13,AAAGACGA,0.246 ± 0.0064
14,GAACGAAA,0.0569 ± 0.079
15,AGGGCGAT,-0.119 ± 0.015
16,TACATACA,0.26 ± 0.025
17,AATCAGCC,-0.00374 ± 0.048
18,TATAATCA,0.247 ± 0.037
19,ACAATCAA,0.0227 ± 0.021
20,ACGATGCC,-0.151 ± 0.016
21,AATCAGCA,0.0143 ± 0.044
22,CCATAGCA,0.0753 ± 0.09
23,CTAAGGTA,0.0373 ± 0.061
24,CACAAATA,0.185 ± 0.02
25,GTCGGACA,-0.2 ± 0.096

row,Sequence,PBM 8-mer E-score
1,AATATTAC,0.281 ± 0.066
2,TATATAAA,0.304 ± 0.05
3,CAATAATA,0.304 ± 0.0083
4,ATGTTGCA,0.122 ± 0.029
5,TGCATTAA,0.277 ± 0.062
6,AACAACAA,0.243 ± 0.0063
7,CATCGGGC,-0.209 ± 0.08
8,CCCCACCC,0.165 ± 0.027
9,CATGTGGG,0.309 ± 0.033
10,CCAGGCTA,-0.296 ± 0.027
11,AATGAATC,-0.0408 ± 0.034
12,ACGTTTGG,-0.00749 ± 0.048
13,CTGGAGCC,-0.177 ± 0.015
14,AAGCACGT,0.297 ± 0.12
15,AACCCGGA,-0.327 ± 0.033
16,ATACATTG,0.125 ± 0.013
17,ACTGAGGA,-0.126 ± 0.025
18,GAAAGGCC,-0.109 ± 0.036
19,CGCGACCA,-0.136 ± 0.0046
20,CGCGCTCA,-0.127 ± 0.012
21,TCGAAACA,0.00709 ± 0.067
22,CTATACCC,-0.0276 ± 0.12
23,GTCTTCCA,-0.0719 ± 0.098
24,GCATGTTA,0.116 ± 0.14
25,GGACTGTA,0.00313 ± 0.055

row,Sequence,PBM 8-mer E-score
1,AGACCCCA,0.177 ± 0.046
2,ACATCACC,-0.0768 ± 0.063
3,AGCGGCCA,-0.227 ± 0.059
4,ACGTGGTA,0.309 ± 0.021
5,CCTAATAA,0.103 ± 0.096
6,GAAATCAA,0.0452 ± 0.11
7,CCACCCCC,-0.12 ± 0.084
8,ACAAAACG,0.187 ± 0.013
9,CCTCATCA,-0.0311 ± 0.07
10,CATAATTC,-0.00772 ± 0.086
11,TCCACCCA,0.00135 ± 0.18
12,GCACGTTA,0.0863 ± 0.14
13,CGTTACAC,-0.0405 ± 0.053
14,ACACATGG,0.271 ± 0.06
15,CATTAGTA,0.0251 ± 0.027
16,AAAAACCT,0.25 ± 0.024
17,ACCAACAT,0.0339 ± 0.18
18,AACCCGCC,-0.0715 ± 0.029
19,GCCCCTAA,-0.0669 ± 0.16
20,CTGACTAC,-0.0404 ± 0.19
21,AGAAAAAA,0.231 ± 0.056
22,AATATAGT,0.219 ± 0.013
23,AGCTCCCC,-0.0268 ± 0.092
24,CACCCCAA,0.206 ± 0.015
25,AGTATTAG,0.0793 ± 0.032

row,Sequence,PBM 8-mer E-score
1,ATCTCCAT,0.0165 ± 0.085
2,CACGTGCC,0.419 ± 0.076
3,GCATATAA,0.113 ± 0.027
4,GGCGGGAA,-0.0111 ± 0.026
5,CCTGTACA,0.0242 ± 0.16
6,GGGTCGAC,-0.00629 ± 0.1
7,TAGTAACA,0.239 ± 0.066
8,ATTACAGA,0.0555 ± 0.062
9,GCATAGTA,0.277 ± 0.041
10,CAATAATG,0.117 ± 0.023
11,CAAGAAAA,0.0576 ± 0.13
12,CAATAACA,0.26 ± 0.066
13,ACAGCGGA,-0.0346 ± 0.033
14,CATATACA,0.254 ± 0.031
15,ACATATAG,0.0848 ± 0.12
16,CATGCTGA,0.2602 ± 0.0021
17,ACGTTTGC,0.0313 ± 0.0058
18,AGTTAGCA,0.0279 ± 0.055
19,GAAACATA,0.249 ± 0.1
20,CAGTGGGA,-0.0398 ± 0.11
21,ACCGTCAA,-0.205 ± 0.0036
22,ATAAAAGG,0.192 ± 0.058
